The results in this text go back to PubChem BioAssay (NCI).

This is part of a sample that, as a whole, favours compounds with a hit. Of some 83,000 tested, about 20% had one in any assay.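 Note: values are percent growth. 100 is the growth of untreated cells, values between 100 and 0 indicate rising inhibition; between -100 and 0 indicates cell death.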 A number with no mark means an inactive call. Active and inactive are the calls of the source.

The assay concerns T-47D breast. Nature of the assay: NCI-60 one-dose screen, 48 h (100 = growth as untreated, 0 = no growth, -100 = all killed). Conditions: 10 µM unless noted. How it is done:
Growth inhibition of the T-47D human tumor cell line is measured as a screen for anti-cancer activity. Cells are grown in 96 well plates and exposed to the test compound for 48 hours. Compounds are tested at a single concentration, which is 10^-5 M for most compounds. The reported endpoint is percent growth (GI% or GIPRCNT), where numbers from 0 - 100% represent growth inhibition, and numbers from -100% - 0 represent cell death. For example, a value of 40 represents 60% growth inhibition. A value of 0 means no net growth occurred over the course of the experiment. A value of -40 indicates 40% of cells at the beginning of the experiment died by the end of the experiment. A value of -100 means all cells are dead at the end of the experiment.
NCI-60 Human Tumor Cell Lines Screen was performed using the standard one-dose NCI protocol, which is described in more detail at https://dtp.cancer.gov/discovery_development/nci-60/default.htm.
Compounds with GIPRCNT values below 10 were considered active. Activity score was based on GIPRCNT using the following formula: […]
Score is 0 for GIPRCNT values of 100 or above, 50 for GIPRCNT values of 0, and 100 for GIPRCNT values of -100.
As for `C#C[C@]1(O)CC[C@H]2[C@@H]3CC=C4c5sc(Nc6ccc(OC)nc6)nc5CC[C@]4(C)[C@H]3CC[C@@]21C`, the growth was 21.2%.

As for `COc1cc(O)c2c(c1)/C=C/C[C@H](O)[C@H](O)C(=O)/C=C\C[C@H](C)OC2=O`, the growth is -1.9% (active).

Take `COc1ccccc1N1CCN(C2=NN=C(c3cccc(Cl)c3)c3ccccc3C2)CC1`: the growth was 52.5%.

Turning to `N#Cc1c(-c2cccs2)cc(-c2cnccn2)nc1SCC(=O)NNC(=S)Nc1ccc(F)cc1`, the growth was 102%.

As for `Nc1n[nH]c2cccc(C#Cc3cccc(NC(=O)c4cccc(OC(F)(F)F)c4)c3)c12`, the growth is 33.6%.

On to `CCCCCCNC(=O)Oc1ccc(/C(=C(/C)c2ccc(OC)cc2)c2ccc(OCCN3CCCC3)cc2)cc1`, for which the growth is 59.7%.

`Cn1c2ccc(Br)cc2c2c3c(c4c5cc(F)ccc5oc4c21)C(=O)N(O)C3=O`: the growth was 63%.

On to `O=C(CN1CCN(c2cc(=O)n(-c3ccccc3)c3ccccc23)CC1)Nc1ccc([N+](=O)[O-])cc1`, for which the growth is 64.9%.

For the molecule `C=CCn1c(SCC(=O)c2ccc(OC)cc2)nnc1-c1ccc(OC)cc1`, the growth is 105%.

Consider `O=C(Nc1cccc(-c2nc(-c3ccc(NC(=O)c4cccs4)cc3Cl)no2)c1)Nc1ccc(NC(=O)C2CC2)c(C(F)(F)F)c1`, for which the growth is -50.2% (active).

On to `Cc1ccc(-n2cc(/C=C/C(=O)c3ccc(S(C)(=O)=O)cc3)c(-c3ccc(S(C)(=O)=O)cc3)n2)cc1`, for which the growth was 105%.

For the molecule `O=C(COc1ccc(/C=C2\SC(=O)NC2=O)cc1)Nc1ccc(C(=O)/C=C/c2cc3ccccc3nc2Cl)cc1`, the growth was 54.7%.

As to `Oc1ccc(CSc2nnc(-c3ccc(Br)cc3)n2-c2ccccc2)c2cccnc12`, the growth was 48.1%.

Regarding `CC(=O)c1sc(Nc2cccc(Nc3nc(C)c(C)s3)c2)nc1C`, the growth is 13.3%.

Take `NS(=O)(=O)c1ccc(Nc2nc(N/N=C/c3ccc(C(F)(F)F)cc3)nc(Nc3ccccc3)n2)cc1`: the growth was 31.3%.

Turning to `COc1cc(C2=NN(C(C)=O)C(c3ccc(N4CCOCC4)cc3)C2)cc(OC)c1OC` (stereo not given), the growth was 97.1%.

For `O=C(Nc1ccc(F)cc1)c1cc(-c2ccc(F)cc2F)ccc1O`, the growth was -4.71% (active).

On to `COc1ccc(/C=N/Nc2nc(Nc3ccccc3)nc(Nc3ccc(S(N)(=O)=O)cc3)n2)cc1`, for which the growth was 63.1%.

On to `Oc1ccc(CSc2nnc(-c3ccc(Oc4ccccc4)cc3)o2)c2cccnc12`, for which the growth was 7.85% (active).

On to `Cc1cc(Cl)cc(NS(=O)(=O)c2ccc(-c3cnc(C4CC4)o3)cc2)c1`, for which the growth is 36.1%.

In the case of `COc1ccc([C@H]2c3[nH]c4ccccc4c3C[C@@H]3C(=O)N(C4CCN(Cc5ccccc5)CC4)CC(=O)N23)c(OC)c1`, the growth is 82.8%.

Regarding `O=S(=O)(Nc1ccc2c(c1)OC(F)(F)O2)c1ccc(-c2cnc(C3CC3)o2)cc1`, the growth is 31.6%.

As for `Cc1ccc(Nc2ncnc3c2c(C)nn3-c2ccc([N+](=O)[O-])cc2)cc1`, the growth is 78.8%.

In the case of `CCOC(=O)Nc1cccc(-n2cnc3cc(-c4ccc(O)cc4)ccc32)c1`, the growth was 12.8%.

Take `CN(C)c1ccc(/C=N/Nc2nc(N/N=C/c3ccc(N(C)C)cc3)nc(N3CCOCC3)n2)cc1`: the growth was 94.7%.

On to `CCN1CCN(c2cc(C(=O)Nc3nc4ccc(Oc5ccnc(C(=O)NC)c5)cc4s3)cc(C(F)(F)F)c2)CC1`, for which the growth was 72%.

With `O=C(Nc1cccc(Cl)c1)Nc1nc2ccc(-c3cccc4ccccc34)cc2s1`, the growth was 11.2%.

As to `C#CCOc1ccc(C(Nc2ccc(OC)cc2)c2nnnn2C2CCCCC2)cc1` (stereo not given), the growth was 94.1%.

`Cc1ccc(/C=C/CC(=O)Nc2ccc(C(=O)Nc3ccc(F)cc3N)cc2)cn1`: the growth was 28.6%.

As to `O=C1CC2(CCOCC2)Oc2ncccc21`, the growth was 70.6%.

Take `C/C(=N\NC(=S)Nc1ccc(Br)cc1)c1cc2ccccc2oc1=O`: the growth was 43.1%.

As for `C#CCOc1ccc(C(Nc2cc(Cl)ccc2Cl)c2nnnn2C2CCCCC2)cc1` (stereo not given), the growth was 67.5%.

With `C#C[C@]1(O)CC[C@H]2[C@@H]3CC=C4c5sc(Nc6nc(C)cc(OC)n6)nc5CC[C@]4(C)[C@H]3CC[C@@]21C`, the growth is 59%.

Take `O=C(Nc1cccc(-c2nc(-c3ccc(NC(=O)c4cccnc4)cc3Cl)no2)c1)Nc1ccc(NC(=O)C2CC2)c(C(F)(F)F)c1`: the growth was -51.1% (active).

Regarding `CCC(=O)Nc1ccc(-c2nc(-c3cccc(O)c3)c(-c3ccnc(Br)c3)[nH]2)cc1`, the growth is 26.4%.

For the molecule `C=CCn1c(SCC(=O)Nc2cccc(C(=O)/C=C/c3ccc(OC)c(OC)c3)c2)nc2ccccc2c1=O`, the growth is 79.9%.

Turning to `O=C(O)c1ccc(-n2cc(CNc3ccc(Cl)cc3)c(-c3ccc(F)cc3)n2)cc1`, the growth is 91.4%.

As to `C#C[C@]1(O)CC[C@H]2[C@@H]3CC=C4c5sc(Nc6ccncc6)nc5CC[C@]4(C)[C@H]3CC[C@@]21C`, the growth was 39.9%.

For `O=C(COc1cccc2cccnc12)Nc1ccc(C(=O)/C=C/c2ccc(Cl)cc2)cc1`, the growth is 74.8%.

Regarding `O=C(O)CNS(=O)(=O)c1ccc(Oc2ccc(S(=O)(=O)NCC(=O)O)cc2)cc1`, the growth is 95.5%.
